From PubChem
Only some compounds are listed: those with a hit (about 4.8% of all), similar ones and a draw of the others.
USP1-UAF1 inh: Inhibitors of USP1/UAF1: Primary Screen; Ubiquitin carboxyl-terminal hydrolase 1 (Homo sapiens), O94782; recombinant USP1/UAF1, Ub-Rhodamine cleavage fluorescence; Potency, µM (series often up to 57.1 µM), without a hit: at the highest dose activity change, negative = inhibition, hits mostly inhibitors; hit rate 0.23% among 390,000; AID 743255, 2014; note: potency is the fitted concentration of half-maximal effect; % is set by controls: 0 for no effect and ±100 for the full control effect; nearly all actives have a fitted effect of over 60% in size
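USP1/UAF1 complex at 1 nM was preincubated with compound for 15 min at room temperature, then Ub-Rho substrate (150nM final) was added. Fluorescence (480/540 nm) was read kinetically, 6 reads every 60 seconds.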
IL1B secr inh: qHTS for Inhibitors of Inflammasome Signaling: IL-1-beta AlphaLISA Primary Screen; hit rate 4.7% among 360,000; THP-1 LPS/ATP IL-1B secretion, AlphaLISA, 16 h; hits give low values; activity change, % at 57.5 µM; in the data active = activity change below about -50%; inconclusive = mostly about -30% to -49%; note: % is set by controls: 0 for no effect and ±100 for the full control effect
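THP-1 cells pretreated 1 hr with compounds (up to 57.5 uM final), then stimulated with LPS (250 ng/mL final) plus ATP (1.25 mM final); secreted IL-1B measured by AlphaLISA after 16 hr, decreased signal indicating inhibition.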
ATXN viability: Viability Counterscreen for Primary qHTS for Inhibitors of ATXN expression; S2 cells (HEK-293 line with an ATXN2-luciferase reporter) viability, CellTiter-Fluor protease fluorescence, 24 h; Potency, µM (highest dose often 56.7 µM), actives largely listed as cytotoxic; hit rate 0.49% among 400,000; note: potency is the fitted concentration of half-maximal effect; nearly all actives have a fitted effect of over 40% in size
USP2a inh: qHTS Assay for Inhibitors of Ubiquitin-specific Protease USP2a Using CHOP2 as the Reporter | Ubiquitin carboxyl-terminal hydrolase 2 (Homo sapiens), O75604 | AID 463254, 2010 | hit rate 0.01% among 330,000 | Potency, µM (doses to about 38.3 µM), for inactives: top-dose activity change, negative = inhibition, hits mostly inhibitors | USP2 core, Ub-CHOP2 coupled fluorogenic reporter, 485/531;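 note: potency is the fitted concentration of half-maximal effect; plate controls were DMSO wells for no effect and full inhibition by NEM control for full effect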
Target sequence (O75604 whole entry, looked up): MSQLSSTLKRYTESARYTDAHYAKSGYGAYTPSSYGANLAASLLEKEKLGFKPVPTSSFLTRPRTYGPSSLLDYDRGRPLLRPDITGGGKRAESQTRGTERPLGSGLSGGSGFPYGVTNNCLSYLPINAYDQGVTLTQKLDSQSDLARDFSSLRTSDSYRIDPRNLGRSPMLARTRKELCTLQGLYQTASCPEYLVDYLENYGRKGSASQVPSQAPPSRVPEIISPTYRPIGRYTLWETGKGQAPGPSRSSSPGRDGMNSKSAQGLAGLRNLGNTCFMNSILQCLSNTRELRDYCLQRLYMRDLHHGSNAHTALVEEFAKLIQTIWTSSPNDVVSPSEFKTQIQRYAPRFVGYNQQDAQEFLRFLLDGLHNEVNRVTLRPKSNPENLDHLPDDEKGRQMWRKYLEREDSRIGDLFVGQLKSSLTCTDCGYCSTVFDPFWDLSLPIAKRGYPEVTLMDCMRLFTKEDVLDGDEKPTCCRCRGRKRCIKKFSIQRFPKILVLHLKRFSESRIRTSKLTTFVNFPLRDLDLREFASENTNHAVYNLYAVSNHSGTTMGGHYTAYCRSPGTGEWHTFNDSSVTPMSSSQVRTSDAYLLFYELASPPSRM
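Deubiquitinase activity read as fluorescence (485/531 nm) after Ub-CHOP2 cleavage activates the enterokinase reporter on its substrate; USP2 core 10nM, Ub-CHOP2 and substrate 25nM each, 30min compound preincubation then 60min RT; data normalized to NEM, curves fitted.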
ATXN2 expr inh: Primary qHTS for Inhibitors of ATXN expression; HEK-293 ATXN2-luciferase reporter, luminescence, 24 h; AID 1745845, 2022; Potency, µM (highest dose often 57 µM), without a hit: top-dose activity change, negative = inhibition, actives largely listed as inhibitors; hit rate 0.72% among 360,000; note: potency is the fitted concentration of half-maximal effect; % is set by controls: 0 for no effect and ±100 for the full control effect; nearly all actives have a fitted effect of over 55% in size
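ATXN2-luciferase reporter cells (luciferase flanked by upstream and downstream ATXN2 gene portions) were treated 24 h at 37 °C with compounds at up to 57 uM. SteadyGlo luminescence gave expression; GF-AFC fluorescence gave viability.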
Numbers without * were called inactive. Unless noted, calls come from the whole dose curve; as a rule, active = well fitted curve in the direction sought with a large enough effect; inconclusive = small, poorly fitted or top-dose-only effect, or another doubt; inactive = no such curve, though single readings can be large; an effect the other way counts as inactive or inconclusive.

Results for CCCCCCCCN1C(=O)[C@H](CC(=O)NCc2ccc(C)o2)C[C@@]2(C(=O)OC)CC(C)(C)CC=C12 ?
IL1B secr inh: -71*

What do the screens show for `O=C(Nc1cc(Br)c(O)c(Br)c1)c1cccc(NC(=O)c2ccco2)c1`?
USP1-UAF1 inh: -18%; IL1B secr inh: 2; ATXN viability: inactive; USP2a inh: -1%; ATXN2 expr inh: 12%

Results for COc1ccc(Cn2c(C3CC3)nc3ccc(NC(=O)C4CC4)cc3c2=O)cc1 ?
USP1-UAF1 inh: -19%; IL1B secr inh: -65*; ATXN viability: inactive; USP2a inh: -1%; ATXN2 expr inh: 103%

What do the screens show for `CN(C)c1ccc(C(=O)N2CCCC(Cn3cc(C(=O)N4CCCC4)nn3)C2)cc1` (stereo not drawn)?
ATXN viability: inactive

What do the screens show for `O=C(Nc1ccnn1C1CCN(C/C=C/c2ccccc2)CC1)c1cccc(F)c1`?
USP1-UAF1 inh: -26%; IL1B secr inh: -53*; ATXN viability: inconclusive; USP2a inh: -1%; ATXN2 expr inh: -17%

How did Cc1ccc(C2(c3ccc(C)cc3)CC2C(=O)Nc2ccc([N+](=O)[O-])cc2O)cc1 (stereo not drawn) do in these assays?
USP1-UAF1 inh: -19%; IL1B secr inh: -73*; USP2a inh: -13%; ATXN2 expr inh: 16µM*

What do the screens show for `COc1cc(-c2coc3c(C(=O)NCc4ccncc4)cccc23)ccc1O`?
IL1B secr inh: -67*; ATXN viability: inconclusive; ATXN2 expr inh: -7%

What do the screens show for `OCCN1CCN(c2ncnc3c2ncn3[C@H]2CN(Cc3ccncc3)C[C@@H](CO)O2)CC1`?
IL1B secr inh: 0; ATXN viability: inactive; ATXN2 expr inh: 12%

Results for Cc1ccc(C(=O)N(CCCN(C)C)c2nc3ccc(Cl)cc3s2)cc1C ?
USP1-UAF1 inh: -14%; IL1B secr inh: -107*; ATXN viability: inconclusive; USP2a inh: -7%; ATXN2 expr inh: inconclusive

What do the screens show for `COc1ccc(N2C3=C(C(=O)CC(C)(C)C3)C(c3ccccc3OC)C3=C2CC(C)(C)CC3=O)cc1`?
USP1-UAF1 inh: -18%; IL1B secr inh: -86*; USP2a inh: 3%; ATXN2 expr inh: -21%

How did Cc1ccc(CCNC(=O)C2COc3ccccc3C2)cc1 (stereo not drawn) do in these assays?
USP1-UAF1 inh: inconclusive; ATXN viability: inactive; ATXN2 expr inh: 11%

How did CN(CCc1ccccc1)C(=O)c1ccc(NC(=O)Cc2ccc(NC(=O)C3CCN(C(=O)C4CCCC4)CC3)cc2)cc1 do in these assays?
USP1-UAF1 inh: -12%; IL1B secr inh: inconclusive; ATXN viability: inconclusive; ATXN2 expr inh: -12%

Results for O=[N+]([O-])c1cccc(S(=O)(=O)NCC2CC3CCC2C3)c1 (stereo not drawn) ?
USP1-UAF1 inh: -21%; IL1B secr inh: 17; USP2a inh: -1%; ATXN2 expr inh: -3%

How did O=S(=O)(C/C(=C/CO)S(=O)(=O)c1ccccc1)c1ccccc1 do in these assays?
USP1-UAF1 inh: -16%; IL1B secr inh: -106*; ATXN viability: 20µM*; USP2a inh: 1%; ATXN2 expr inh: inconclusive

Results for Oc1cc(OCc2ccccc2)ccc1-c1[nH]ncc1-c1ccccc1 ?
USP1-UAF1 inh: -12%; IL1B secr inh: -101*; ATXN viability: inconclusive; USP2a inh: -7%; ATXN2 expr inh: inconclusive

How did COc1ccc2[nH]c3c(=O)n4c(nc3c2c1)SCC4 do in these assays?
USP1-UAF1 inh: inconclusive; IL1B secr inh: -10; ATXN viability: inactive; USP2a inh: 1%; ATXN2 expr inh: -1%

Results for COc1ccc(C(=O)NC(=S)Nc2ccc(CN3CCOCC3)cc2)cc1Cl ?
USP1-UAF1 inh: -6%; IL1B secr inh: -11; ATXN viability: inconclusive; USP2a inh: -2%

What do the screens show for `CC1(C(=O)NS(=O)(=O)c2ccc(F)cc2F)CCN1C(=O)c1ccccc1CCc1ccccc1` (stereo not drawn)?
IL1B secr inh: 23; ATXN viability: inactive; ATXN2 expr inh: 12%

Results for Cc1cc(C)c(C)c(OC(=O)c2sc(Cl)nc2C)c1 ?
USP1-UAF1 inh: -5%; IL1B secr inh: -104*; ATXN viability: 22µM*; USP2a inh: 1%; ATXN2 expr inh: 20µM*

Results for Cc1nn(C)cc1CN1CCC(CO)(CCOc2ccccc2)CC1 ?
USP1-UAF1 inh: -12%; IL1B secr inh: 0; ATXN viability: inactive; USP2a inh: 3%; ATXN2 expr inh: -1%

What do the screens show for `CC(=O)Oc1ccc(Cl)cc1/C=C/c1cc(OC(C)=O)c2ccccc2n1`?
USP2a inh: -4%

How did Cc1ccccc1C(OCC(O)CN1CCN(CCO)CC1)c1ccccc1 (stereo not drawn) do in these assays?
USP1-UAF1 inh: -5%; IL1B secr inh: inconclusive; ATXN viability: inactive; USP2a inh: -1%; ATXN2 expr inh: -13%

Results for Cc1cc(C(=O)N2CCC(Cc3ccccc3)CC2)c(C)o1 ?
USP1-UAF1 inh: -28%; IL1B secr inh: -87*; ATXN viability: inactive; USP2a inh: 2%; ATXN2 expr inh: inconclusive

How did C[C@H](CCC(=O)O)[C@H]1CC[C@H]2[C@@H]3[C@H](O)C[C@@H]4C[C@H](O)CC[C@]4(C)[C@@H]3CC[C@]12C do in these assays?
ATXN2 expr inh: 7%

Results for COCCNC(=O)C1(C)CCCN(C(=O)COc2ccccc2)C1 (stereo not drawn) ?
IL1B secr inh: -85*; ATXN viability: inactive; ATXN2 expr inh: 10%

Results for Cc1cc(NCCCN(C)C)n2nc(-c3cccs3)cc2n1 ?
USP1-UAF1 inh: -16%; IL1B secr inh: -109*; ATXN viability: inactive; USP2a inh: -8%; ATXN2 expr inh: 8%
